The list is not random: actives were taken first. Their share in the collection is about 0.9%.
PPARg SRC1 recr: agonists of human PPARgamma SRC-1 coactivator recruitment | PPARgamma-SRC-1 coactivator recruitment biochemical assay | AID 631 | 0.41% of 200,000 active | P37231 | activation, % at 8 µM; in the data active = activation above about 19%;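 also: 0% = DMSO and 100% = reference agonist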
SRC1 TRFRET art: TR-FRET artefact, counter-screen to PPARgamma/SRC-1 agonist assay; TR-FRET detection artefact counter-screen, emission ratio; hits give high values; TR-FRET ratio at 8 µM; 0.34% of 99,000 active; in the data active = TR-FRET ratio above about 2300
PPARg SRC-2 ag: PPARgamma-driven SRC-2 recruitment agonism; 0.34% of 200,000 active; activation, % at 8 µM; PPARgamma LBD-SRC-2 recruitment, biochemical; AID 1032; in the data active = activation above about 22%;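 also: 0% = vehicle and 100% = reference agonist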
SRC3 TRFRET art: flags TR-FRET format artefacts in PPARgamma SRC-3 recruitment agonist screen. TR-FRET artefact counter-screen, PPARgamma/SRC-3 format; hits give high values. TR-FRET ratio at 8 µM. 0.39% of 99,000 active. AID 1048
PPARg SRC-3 ag: promotes SRC-3 coactivator recruitment by human PPARgamma; P37231; biochemical PPARgamma/SRC-3 coactivator recruitment assay; activation, % at 8 µM; 0.26% of 200,000 active; AID 731; in the data active = activation above about 23%;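 also: 0% = DMSO and 100% = reference agonist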
TR-FRET SRC-2 ct: flags TR-FRET format artefacts in PPARgamma SRC-2 recruitment agonist screen; TR-FRET artefact counter-screen; hits give high values; TR-FRET ratio at 8 µM; 0.4% of 200,000 active
PPARg SRC2 conf: human PPARgamma SRC-2 recruitment agonism, confirmation; activation, % at 8 µM; AID 1297; shares compounds with PPARg SRC-3 ag; 52% of 790 active; biochemical SRC-2 recruitment by PPARgamma; in the data active = activation above about 22%;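 also: 0% = vehicle alone and 100% = reference agonist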
PPARg SRC1 ag: human PPARgamma SRC-1 recruitment agonism, confirmation. shares compounds with PPARg SRC-3 ag. PPARgamma–SRC-1 coactivator recruitment biochemical assay. activation, % at 8 µM. 43% of 790 active; in the data active = activation above about 20%;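 also: 0% = vehicle wells and 100% = reference agonist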
PPARg SRC3 conf: human PPARgamma SRC-3 recruitment agonism, confirmation | biochemical PPARgamma-SRC-3 coactivator recruitment, agonist mode | AID 1301 | 29% of 790 active | shares compounds with PPARg SRC-3 ag | activation, % at 8 µM; in the data active = activation above about 24%;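 also: 0% = vehicle wells and 100% = reference agonist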
An asterisk follows results filed as active; . = no result shown. Rule as the data show it, unless noted: active = TR-FRET ratio above about 2000; inactive = the rest.

SMILES	PPARg SRC1 recr	SRC1 TRFRET art	PPARg SRC-2 ag	SRC3 TRFRET art	PPARg SRC-3 ag	TR-FRET SRC-2 ct	PPARg SRC2 conf	PPARg SRC1 ag	PPARg SRC3 conf
CC(=O)c1sc(Nc2ccccn2)nc1C	53*	.	48*	.	74*	2724*	38*	25*	26*
CCc1ccccc1NC(=S)N(CCN1CCOCC1)Cc1ccccc1F	10	1980	8	1638	-3	1816	.	.	.
Cc1ccc(/C=N/NC(=O)c2ccoc2C)s1	8	1649	-6	1691	1	1445	.	.	.
COc1ccc(-c2c3c(nc4sc(C(=O)Nc5ccccc5)c(N)c24)CCC3)cc1	14	.	26*	.	27*	1922	33*	20*	21
CCN(CC)CCCN1C(=O)C(O)=C(C(=O)c2cc3ccccc3o2)C1c1ccccn1 (stereo not given)	43*	.	48*	.	62*	2586*	40*	30*	27*
COc1ccc(CC(=O)NCc2nnc(SCCOc3ccccc3)n2C)cc1	19*	.	10	.	3	1523	3	1	2
CCN(C(=O)Cc1ccc(Br)cc1)C1CCCCC1	-4	.	-4	.	-16	1401	.	.	.
Cn1c(=S)[nH]c2c(c1=O)C(C)(C)Cc1ccccc1-2	40*	3109*	45*	2669*	25*	2681*	37*	24*	24*
CC1(C)Cc2c(cnn2-c2ccccc2)C(=O)/C1=N\NC(=O)c1ccccc1O	-5	.	4	.	8	1384	.	.	.
CCCCOC(=O)C(C)Nc1n[nH]c(=O)[nH]c1=O (stereo not given)	0	.	3	.	3	1335	.	.	.
N#Cc1cc2ccccc2nc1SCC(=O)Nc1ccc(S(=O)(=O)N2CCCC2)cc1	19*	.	13	.	7	3014*	5	4	3
CC(=O)c1sc(NC(=O)C2COc3ccccc3O2)nc1C (stereo not given)	20*	.	27*	.	28*	2016*	24*	15	14
CCn1cc(/C=C/C(=O)Nc2c(C)nn(Cc3ccccc3C)c2C)cn1	4	1839	6	1692	-2	1623	.	.	.
CCCSc1ncnc2c1oc1ccccc12	7	.	2	.	4	1525	.	.	.
S=c1nc(-c2cccc(Cl)c2)[nH][nH]1	16	2102	28*	2145*	7	1956	24*	21*	17
Cc1n[nH]c(C)c1CCc1nc2c3ccccc3nc(SCC(N)=O)n2n1	0	.	0	.	5	1450	.	.	.
CCn1c(O)c(/C=C2\C=Nc3ccccc32)sc1=Nc1ccccc1	1	.	4	.	6	1406	.	.	.
CCCCCn1c(CN2CCN(C)CC2)nc2c1c(=O)n(C)c(=O)n2C	5	.	11	.	26*	1775	2	3	1
Brc1ccc(-c2nn3c(-c4ccco4)nnc3s2)o1	75*	.	99*	.	115*	3538*	76*	52*	53*
C=CCSC1=Nc2sccc2C2=NC(=O)CN12	13	.	23*	.	11	1562	9	8	7
CCn1c(=S)[nH]c2scc(-c3cccs3)c2c1=O	52*	3314*	49*	2804*	39*	2915*	60*	44*	39*
Cc1[nH]c2ccccc2c1SCC(=O)N1CCC(C)CC1	4	1569	-2	1659	4	1696	.	.	.
COC(=O)c1nnn(-c2ccccc2)c1N	-1	.	1	.	1	1453	.	.	.
CC(C)OC(=O)C(C)Nc1n[nH]c(=S)[nH]c1=O (stereo not given)	71*	3785*	66*	3327*	45*	3006*	98*	74*	64*
CN1/C(=C\C=N\O)C(C)(C)c2ccccc21	-3	1991	1	1499	-1	1498	.	.	.
SMILES	PPARg SRC1 recr	SRC1 TRFRET art	PPARg SRC-2 ag	SRC3 TRFRET art	PPARg SRC-3 ag	TR-FRET SRC-2 ct	PPARg SRC2 conf	PPARg SRC1 ag	PPARg SRC3 conf
COc1ccc2c(C)cc3nncn3c2c1	8	1963	0	1712	4	1928	.	.	.
Nc1ccc(Nc2nc(-c3ccncc3)cs2)cc1	11	.	19	.	33*	1644	5	3	3
O=C(NC1CC1)C1=C[C@@H](C2CCCCC2)C[C@@H](OCCCCO)O1	-4	1931	-4	1642	1	1648	.	.	.
Cc1ccc(-c2cc(C(F)F)n3ncc(C(=O)N4CCN(c5cccc(C)c5C)CC4)c3n2)cc1	0	.	3	.	-2	1540	.	.	.
CCCN(Cc1ccccc1)C(=S)NC(=O)c1ccccc1[N+](=O)[O-]	-4	1729	-4	1605	6	1419	.	.	.
CC(C)COC(=O)CNc1n[nH]c(=S)[nH]c1=O	52*	.	63*	.	86*	2814*	78*	58*	52*
CC(=O)Nc1ccccc1OCC(=O)NCCc1ccc(Cl)cc1Cl	-4	1533	-2	1549	-2	1504	.	.	.
Cn1cccc1/C=C1\Cc2ccccc2C1=O	19	2340*	24*	1490	14	1747	0	-2	0
CCN1CCN(C(=O)CSc2cc(=O)n(CC)c3ccccc23)CC1	23*	.	44*	.	41*	2006*	26*	17	18
CCN(CC)S(=O)(=O)c1cccc(-c2n[nH]c(=S)n2C)c1	6	1851	1	1494	0	1748	.	.	.
O=C(NCCN1CCOCC1)c1ccc(=O)n(Cc2ccc(Cl)cc2)c1	2	1703	-1	1583	1	1583	.	.	.
COc1cccc2c1C(=O)c1c(O)c3c(c(O)c1C2=O)C[C@@](O)(C(=O)CO)C[C@@H]3O[C@H]1C[C@H](N)[C@H](O)[C@H](C)O1	28*	2222	21	2006	13	1930	6	-1	6
Cc1ccc2c(c1)N(CC(=O)OCC(=O)NCc1ccccc1)C(=O)CO2	1	1774	8	1615	4	1543	.	.	.
O=C(c1cccnc1)N1CCN(c2ccc3ccccc3n2)CC1	3	1774	-2	1412	3	1576	.	.	.
NS(=O)(=O)c1cccc(NC(=O)COC(=O)C2(c3cccc(F)c3)CCCC2)c1	6	1877	-1	1755	-2	1632	.	.	.
O=C(Oc1ccccc1C(=O)Nc1ccccc1)c1ccccc1Br	2	1852	2	1592	-1	1376	.	.	.

Source: PubChem (The Scripps Research Institute Molecular Screening Center)
